EBNA-1 inhibitor = blocks EBNA-1 binding to DNA. inhibition, % at 14.8 µM. EBNA-1 DNA binding, fluorescence polarization. AID 1950. 300,000 compounds, 0.34% hits; in the data active = inhibition above about 28%
GSTO1 inh = blocks human GSTO1 in RBBP9 counter-screen; recombinant GSTO1, activity-based probe fluorescence polarization; inhibition, % at 5.96 µM; 300,000 compounds, 1.1% hits;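 active = inhibition above the campaign mean inhibition plus 3 SD, cut at about 35% in these data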;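 also: 0% = GSTO1-1 with DMSO and 100% = wells lacking GSTO1-1 enzyme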
LYPLA1 inh = LYPLA1 (human) inhibition in PME1 counter-screen | O75608 | recombinant LYPLA1, FP-Rh probe fluorescence polarization | inhibition, % at 5.9 µM | 320,000 compounds, 0.16% hits | AID 2174;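 active = inhibition above the mean of all tested compounds plus 3 SD, set per campaign, cut at about 14% in these data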;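 also: inhibitors block serine hydrolase probe labeling of LYPLA1 so polarization falls; 0% = enzyme with DMSO and 100% = wells lacking LYPLA1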
Target sequence (O75608 whole entry, looked up): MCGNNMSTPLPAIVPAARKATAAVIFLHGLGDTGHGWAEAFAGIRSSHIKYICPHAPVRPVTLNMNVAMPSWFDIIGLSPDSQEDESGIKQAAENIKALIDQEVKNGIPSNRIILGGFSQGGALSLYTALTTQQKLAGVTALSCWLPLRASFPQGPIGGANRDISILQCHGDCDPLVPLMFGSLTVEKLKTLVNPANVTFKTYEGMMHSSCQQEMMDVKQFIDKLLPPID
ZTA DNA inh = ZTA (EBV) inhibition in EBNA-1 counter-screen; 320,000 compounds, 0.15% hits; P03206; inhibition, % at 11 µM; ZTA-DNA binding, fluorescence polarization; in the data active = inhibition above about 33%
PAD4 FP inh = inhibitors of human PAD4. 330,000 compounds, 0.41% hits. recombinant PAD4, RCA probe fluorescence polarization. inhibition, % at 6.36 µM. Q9UM07;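 active = percent inhibition above a cutoff equal to the mean of all tested compounds plus 3 SD, cut at about 15% in these data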;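 also: 0% = PAD4 with RCA probe and DMSO and 100% = probe without PAD4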
LYPLA2 inh = blocks human lysophospholipase 2, a PME1 counter-screen; O95372; 320,000 compounds, 0.38% hits; inhibition, % at 5.9 µM; AID 2177; recombinant LYPLA2, FP-Rh probe fluorescence polarization;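 active = inhibition above the screen-wide mean plus 3 SD, limit set per campaign, cut at about 26% in these data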;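 also: 0% = LYPLA2 with DMSO and 100% = wells lacking LYPLA2 enzyme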
Target sequence (O95372 whole entry, looked up): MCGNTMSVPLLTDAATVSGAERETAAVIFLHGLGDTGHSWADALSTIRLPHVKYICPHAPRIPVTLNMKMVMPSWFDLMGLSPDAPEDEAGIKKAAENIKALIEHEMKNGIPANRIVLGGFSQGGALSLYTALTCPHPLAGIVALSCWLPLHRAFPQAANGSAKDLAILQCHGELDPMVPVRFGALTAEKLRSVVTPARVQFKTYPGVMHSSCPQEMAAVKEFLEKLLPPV
PAD4 confirm = PAD4 (human) inhibition, confirmed; shares compounds with PAD4 FP inh; recombinant PAD4, RCA probe fluorescence polarization; inhibition, % at 6.36 µM; 1,200 compounds, 28% hits;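 active = mean inhibition across replicates above the hit cutoff set by the earlier primary screen, cut at about 15% in these data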;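 also: inhibitors block active-site labeling by the probe so polarization falls; 0% = PAD4 with probe and DMSO and 100% = probe without PAD4 enzyme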
* hit, by the source's call. In the library only some 1.7% were active in any assay of this set; here they are far more common.

How did Cc1ccc2c(c1)-c1c(ssc1=S)C(C)(C)N2C(=O)CSc1nncn1C do in these assays?
EBNA-1 inhibitor: -2; GSTO1 inh: -12; LYPLA1 inh: -2; ZTA DNA inh: -9; PAD4 FP inh: 17*; LYPLA2 inh: 8; PAD4 confirm: 22*

Results for COc1cc(C#Cc2c(-c3cncn3C)n(C)c3ccc(-c4ccc5cc[nH]c5c4)cc23)cc(OC)c1 ?
PAD4 FP inh: -3

How did CCc1ccc(S(=O)(=O)Nc2cc(SCC(=O)O)c(O)c3ccccc23)cc1 do in these assays?
EBNA-1 inhibitor: 0; GSTO1 inh: 84*; LYPLA1 inh: 4; ZTA DNA inh: 2; PAD4 FP inh: 26*; LYPLA2 inh: 6; PAD4 confirm: -4

What do the screens show for `COc1cc2c(C#N)c(N3CCOCC3)nc(N)c2c(N)n1`?
EBNA-1 inhibitor: 6; GSTO1 inh: 7; LYPLA1 inh: 3; ZTA DNA inh: 9; PAD4 FP inh: 18*; LYPLA2 inh: 9; PAD4 confirm: 1

How did O=C(CN(CC1CCCO1)C(=O)CNS(=O)(=O)c1ccc(F)cc1)NC1CCCCC1 (stereo not drawn) do in these assays?
EBNA-1 inhibitor: 5; GSTO1 inh: 0; LYPLA1 inh: 0; ZTA DNA inh: 15; PAD4 FP inh: -2; LYPLA2 inh: 15

Results for COC(=O)C1=C(C)N(CCCC(=O)O)C(=O)NC1c1cc2c(cc1[N+](=O)[O-])OCO2 (stereo not drawn) ?
EBNA-1 inhibitor: -18; GSTO1 inh: -14; LYPLA1 inh: -4; ZTA DNA inh: 4; PAD4 FP inh: -9; LYPLA2 inh: -12

Results for CC(=O)c1ccc(N2CCN(c3ccc(C(N)=O)cc3[N+](=O)[O-])CC2)cc1 ?
EBNA-1 inhibitor: 1; GSTO1 inh: 5; LYPLA1 inh: 10; ZTA DNA inh: 5; PAD4 FP inh: 1; LYPLA2 inh: 23

Results for CN(C)S(=O)(=O)c1cccc(NC(=O)CSc2ncnc3ccccc23)c1 ?
EBNA-1 inhibitor: 1; GSTO1 inh: -4; LYPLA1 inh: -4; ZTA DNA inh: -1; PAD4 FP inh: 15*; LYPLA2 inh: 1; PAD4 confirm: 12

Results for CC1(C)c2ccccc2N2CC(=O)NC21/C=C/c1ccco1 (stereo not drawn) ?
EBNA-1 inhibitor: 2; GSTO1 inh: 3; LYPLA1 inh: -1; ZTA DNA inh: 10; PAD4 FP inh: -12; LYPLA2 inh: -7

What do the screens show for `CC(=O)C1=C(c2cccc([N+](=O)[O-])c2)N(C(C)=O)n2c(C)nnc2S1`?
EBNA-1 inhibitor: 15; GSTO1 inh: 3; LYPLA1 inh: -3; ZTA DNA inh: 7; PAD4 FP inh: 19*; LYPLA2 inh: 0; PAD4 confirm: 23*

Results for CCn1c(=NC(=O)CSC(C)=O)sc2cc(F)ccc21 ?
EBNA-1 inhibitor: -5; GSTO1 inh: -13; LYPLA1 inh: -2; ZTA DNA inh: -11; PAD4 FP inh: 16*; LYPLA2 inh: -2; PAD4 confirm: 4

How did NC(=O)c1ccc(NC(=O)CSC(=O)c2ccccc2)cc1 do in these assays?
PAD4 FP inh: 17*; PAD4 confirm: 8

What do the screens show for `Cc1ccc(CS(=O)(=O)c2ncc(Cl)c(C(=O)Nc3nnc(C(C)C)s3)n2)cc1`?
EBNA-1 inhibitor: 0; GSTO1 inh: -8; LYPLA1 inh: 0; ZTA DNA inh: 12; PAD4 FP inh: 95*; LYPLA2 inh: 12; PAD4 confirm: 2

Results for COc1cccc(NC(=O)CN(C)C(=O)C23CC4CC(CC(Cl)(C4)C2)C3)c1 ?
LYPLA1 inh: -3; ZTA DNA inh: -6; PAD4 FP inh: active; LYPLA2 inh: -7; PAD4 confirm: -4

What do the screens show for `CC1(C)Cc2cccc(C(=O)Nc3ccc(F)cc3F)c2O1`?
EBNA-1 inhibitor: -3; GSTO1 inh: 2; LYPLA1 inh: -4; ZTA DNA inh: -1; PAD4 FP inh: 2; LYPLA2 inh: -4

What do the screens show for `Cc1ccc(NC2=C(Cl)C(=O)OC2OC(=O)c2ccccc2)c(C)c1` (stereo not drawn)?
EBNA-1 inhibitor: 3; GSTO1 inh: -4; LYPLA1 inh: -4; ZTA DNA inh: -12; PAD4 FP inh: 1; LYPLA2 inh: 8

Source: PubChem BioAssay
